HCV inhibitor: qHTS Assay for Inhibitors of Hepatitis C Virus (HCV). Huh7.5.1 HCVcc-Cre infection, luciferase reporter, 44 h. Potency, µM (doses to about 41.8 µM), without a hit: top-dose activity change, negative = inhibition, actives largely listed as inhibitors. 340,000 tested, 3.4% active. AID 651820, 2012; active = well fitted inhibition curve with a large enough effect; inconclusive = small, poorly fitted or top-dose-only effect, or another doubt; inactive = no such curve, though single readings can be large or run the other way; also: potency is read from the fitted curve at half-maximal effect
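Reporter virus HCVcc-Cre (~0.5 moi) infects cells exposed to compound; seeding density 1,000 cells/well with 4 h settling beforehand. Luminescence, 15 sec read, taken 44 h post-infection following a 15 min RT substrate incubation.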
Marburg entry inh: qHTS for inhibitors of binding or entry into cells for Marburg Virus; AID 540276, 2011; Marburg virus pseudotyped entry inhibition, cell reporter; 300,000 tested, 1.8% active; Potency, µM (series often up to 37.8 µM), for inactives: at the top dose activity change, negative = inhibition, hits mostly inhibitors; calls by dose curve; tested in HEK293 cells; also: potency is read from the fitted curve at half-maximal effect
Lassa entry inh: qHTS for Inhibitors of binding or entry into cells for Lassa Virus; Lassa virus pseudotype entry inhibition, cell reporter; Potency, µM (top dose mostly 37.9 µM), for inactives: at the highest dose activity change, negative = inhibition, actives largely listed as inhibitors; 300,000 tested, 1.2% active; AID 540256, 2011; calls by dose curve; tested in HEK293 cells; also: potency is read from the fitted curve at half-maximal effect; nearly all actives have a fitted effect of over 50% in size
HCMV inh: qHTS Assay for inhibitors of the human cytomegalovirus (HCMV) | HFF cells, HCMV-luciferase reporter, 72 h; hits give low values | activity change, negative = inhibition, % at 57.5 µM | 410,000 tested, 4.5% active; in the data active = activity change below about -60%; inconclusive = no clear call, values can overlap the other calls; inactive = above about -39%
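Inhibition of viral replication was scored as loss of reporter luminescence in HFFs infected with HCMV-luciferase (MOI 1 PFU/cell) for 72 h; compounds tested at 2 doses, normalized to buffer and Salinomycin controls.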
FMDV antiviral: High Throughput Screening for Foot and Mouth Disease Virus Antivirals; Potency, µM (titrated, usually from 57.9 µM), without a hit: top-dose activity change, negative = inhibition, most hits filed as inhibitors; FMDV antiviral cell-based qHTS; AID 1159524, 2015; 410,000 tested, 1.2% active; calls by dose curve; tested in HEK293T cells; also: read-out not given here; potency is read from the fitted curve at half-maximal effect; nearly all actives have a fitted effect of over 45% in size
Numbers without * were called inactive; u = inconclusive; x = no result shown; + = active, no number; ! = not confirmed by another sample; [ ] = dose if it differs, or a comment. An excerpt weighted towards active compounds, which were near 7.9% of everything screened. % is scaled to controls: 0 for no effect and ±100 for the full control effect.

SMILES	HCV inhibitor	Marburg entry inh	Lassa entry inh	HCMV inh	FMDV antiviral
O=C(Nc1ccccn1)c1cc(-c2cccc(Cl)c2)nc2ccccc12	16µM*	u	u	-71*	-18%
N/C(=N\OC(=O)C12CC3CC(CC(C3)C1)C2)c1cccnc1	u	-4%	3%	1	x
Brc1ccc(CSc2nnc(-c3cccnc3)o2)cc1	0%	8%[46.1 µM]	11%[46.1 µM]	-68*	-12%
O=C(NN=Cc1cccc([N+](=O)[O-])c1)c1cc(-c2cccnc2)nc2ccccc12	u	x	x	-14	28µM*
COc1ccc(C(=O)NCC(c2ccc(N(C)C)cc2)N2CCc3ccccc32)cc1 (centres undefined)	x	x	u	-71*	-18%
O=C(c1ccc2c(c1)OCO2)N(c1ccc(Br)cc1)C1C=CS(=O)(=O)C1 (centres undefined)	8%	-4%	-7%	-60*	-19%
Cn1cnc(S(=O)(=O)N2CCCC(C(=O)Nc3ccc(OC(F)(F)F)cc3)C2)c1 (centres undefined)	x	x	1%[46.1 µM]	56	-5%
Cc1ccc(OC(=O)c2ccccc2)cc1C	11%	17%	u	30	45%
COC(=O)C1=C(C)NC(C)=C(C(=O)OCC2CCCO2)C1c1ccc(Cl)c([N+](=O)[O-])c1 (centres undefined)	x	x	x	11	x
COc1ccccc1N(C)c1cc2c(c3c1ccn3C)C1CCC2C1 (centres undefined)	x	u	x	-89*	-10%
O=[N+]([O-])c1ccc(NN=Cc2cc(Br)ccc2O)nc1	u	u	u	-100*	7%
CC(C)(C)OC(=O)C[C@@H]1C/C=C\C[C@@H](CC(=O)NCCO)C(=O)NC[C@H](c2ccccc2)OC1=O	6%	x	x	-23	-26%
Cc1cc(N2CCOCC2)nc2ccc(NC(=S)N3CCCCC3C)cc12 (centres undefined)	u	2.8µM*	u	u	30%
CCOc1cc(/C=C2\CN(CC)C/C(=C\c3ccc(O)c(OCC)c3)C2=O)ccc1O	4.5µM*	4.5µM*	5µM*	-101*	10µM*
Cc1ccccc1S(=O)(=O)N1[C@@H](c2ccccc2)C(C(=O)O)=CC[C@H]1c1ccc(Cl)cc1	4%	x	x	-99*	3%
COc1ccc(C(=O)N[C@H](C(=O)Nc2nc3ccccc3[nH]2)C(C)C)cc1	7.1µM*	u	u	-86*	14%
Nc1nnn(CC(=O)N/N=C/c2cn[nH]c2-c2ccccc2)n1	26%	4%[46.1 µM]	25%	1	-10%
CC(=O)Nc1ccccc1-c1nc(CNC(=O)c2cc(C)ccc2C)c(C)o1	x	x	x	x	-8%
Cc1ccc(CNC(=O)c2cc(C3CC3)nc3c2cnn3C(C)C)cc1	u	x	x	-5	-15%
CC(C)(C)c1cc([N+](=O)[O-])cc(C(C)(C)C)c1O	10µM*	6.5µM*	16µM*	-100*	u
COc1ccc(CN2C(=O)C(C)N(C(=O)c3c(F)cccc3F)c3ccccc32)cc1 (centres undefined)	u	x	x	u	35µM*
CCCCCCCC[n+]1cccc(C(=O)N(CC)CC)c1	6%	11%	-3%	2	-3%
Cc1[nH]c2ccccc2c1C(c1ccccn1)N1CCCC1 (centres undefined)	-9%	-15%[46.1 µM]	-1%	-39	-8%
O=c1[nH]nc(-c2ccc(F)cc2)cc1Cc1ccc(F)cc1	-8%	x	x	9	-5%
O=C(CCS(=O)(=O)c1cc(Br)cc2c1N(C(=O)C1CC1)CC2)N1CCN(c2ccccc2)CC1	x	22%[46.1 µM]	9%[46.1 µM]	12	7%
SMILES	HCV inhibitor	Marburg entry inh	Lassa entry inh	HCMV inh	FMDV antiviral
COCCCNc1ncnc2ccc(C)cc12	u	-27%	-23%	-63*	-29%
CCCc1nc(SCC(=O)N2CCOCC2)c2c(C)c(C)sc2n1	1%	u	-2%[46.1 µM]	-78*	31%
O=C(c1ccco1)N1N=C(c2cccs2)CC1c1ccccc1O (centres undefined)	-1%	-27%	-4%	-68*	u
Cc1cc(C)nc(SCc2nnc(SCC(=O)Nc3ccc(C)c(C)c3)n2Cc2ccco2)n1	25µM*	u	u	33	-1%
CN(Cc1ccccc1)Cc1ccccc1C(O)c1ccccc1 (centres undefined)	u	u	18%	-27	0%
CN(C)S(=O)(=O)Oc1cccc(C(=O)Nc2cccc(Cl)c2)c1	8.9µM*	-24%	u	-29	-25%
Cc1ccc(C(=O)N/N=C/c2ccc(-c3cccc(C(F)(F)F)c3)o2)cn1	u	u	u	u	32µM*
Cc1ccc(NS(=O)(=O)c2ccc(N3CCN(c4ccc(O)cc4)CC3)c([N+](=O)[O-])c2)c(C)c1	u	2.8µM*	-63%	-64*	28µM*
COCCCNc1nc2c(c(=O)n(C)c(=O)n2C)n1Cc1ccccc1	x	-22%[46.1 µM]	3%[46.1 µM]	-6	u
Cc1ccc(S(=O)(=O)N2CCOCC2)cc1NC(=O)CN1CCN(c2ccc(O)cc2)CC1	19%	-24%	-5%	-61*	u
CC(=O)c1ccccc1NC(=O)COC(=O)/C(=C/c1ccccc1)n1nnnc1C	-3%	u	u	0	22µM*
N=c1c2ccccc2nnn1-c1cccc(C(F)(F)F)c1	18%	-3%	15%[46.1 µM]	-61*	2%
CN1CCc2c(sc(NC(=O)C3CCCCC3)c2C(N)=O)C1	6%	x	x	35	5%
CSc1nnc(CNS(=O)(=O)c2ccc(F)cc2F)n1-c1ccccc1C	x	x	x	x	3%
CCn1c(S[C@@H](C)C(=O)O)nc2sc3c(c2c1=O)CCC3	x	10%[46.1 µM]	x	x	x
Cc1cc(C)c2cc3c(N)c(C(=O)N4CCc5ccccc5C4)sc3nc2c1	u	0%	6%	2	x
Cc1cc2ccccc2n1CCNC(=O)Cc1cccc2ccccc12	6.3µM*	x	x	34	-27%
Cc1cc(C)c(N=Cc2c(O)c3ccccc3oc2=O)c(C)c1	14%	0%	24%	17	44%
CCOC(=O)c1ccc(NC(=O)CSc2nnc(CCc3ccc(C)o3)n2-c2ccccc2)cc1	10µM*	-28%	-9%	-1	-14%
CC(C)=Cc1cccc2[nH]c(O)c(N=Nc3ccc(S(N)(=O)=O)cc3)c12	x	x	4µM*	x	x
Nc1nonc1-c1nc2ccccc2n1Cc1ccc(Br)cc1	x	1%[46.1 µM]	9%[46.1 µM]	4	-29%
COc1ccc(NC(=O)Nc2cccc3ccccc23)cc1S(N)(=O)=O	18%	10%[46.1 µM]	4µM*	-5	8%
Cc1ccc(S(=O)(=O)n2nc(-c3ccc(Cl)cc3)nc2NCc2ccc(F)cc2)cc1	x	-9%[46.1 µM]	u	-4	-21%
COc1ccc(NC(=O)N(C)C[C@H]2Oc3ccc(NC(=O)C4CC4)cc3CC(=O)N([C@@H](C)CO)C[C@@H]2C)cc1	3%	x	x	-13	-5%
O=C(Nc1cccc(C(F)(F)F)c1)c1cc(-c2ccc(Cl)s2)nc2ccccc12	x	2%[46.1 µM]	-6%[46.1 µM]	-1	u
Cc1c(C#N)c(O)[nH]c(=O)c1N=Nc1ccc(S(N)(=O)=O)cc1	0%	4%[46.1 µM]	0%[46.1 µM]	-32	-6%
